# Screening data: PubChem, National Center for Advancing Translational Sciences (NCATS)
# The list is not random: actives were taken first. Their share in the collection is about 10%.
# Sfp inh: qHTS Assay for Inhibitors of Bacillus subtilis Sfp phosphopantetheinyl transferase (PPTase); Biochemical Sfp PPTase activity, qHTS; Potency, µM, without a hit: largest response in the series, negative = inhibition, most hits filed as inhibitors; hit rate 3.5% among 310,000; AID 1490, 2009;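 note: the enzyme is Sfp with the accession as filed and its product quenches rhodamine fluorescence; potency is the fitted concentration of half-maximal effect; 0% = enzyme reaction without inhibitor and -100% = no enzyme wells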
#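 Buffer: 50 mM Hepes-Na pH 7.6, 10 mM MgCl2, 0.01% Nonidet P-40, 0.01% BSA. Enzyme 15 nM, pre-exposed to compound 15 min; substrates then added and fluorescence change tracked over 30 min.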
# G9a block: qHTS Assay for Inhibitors of Histone Lysine Methyltransferase G9a. hit rate 8.8% among 350,000. AID 504332, 2011. G9a H3K9 monomethylation, AlphaScreen, 2 h. Potency, µM (highest dose often 102 µM), inactives show at the top dose activity, negative = inhibition, hits mostly inhibitors; note: potency is the fitted concentration of half-maximal effect; nearly all actives have a fitted effect of over 75% in size
# Target sequence (Q96KQ7 913-1193 limits assumed): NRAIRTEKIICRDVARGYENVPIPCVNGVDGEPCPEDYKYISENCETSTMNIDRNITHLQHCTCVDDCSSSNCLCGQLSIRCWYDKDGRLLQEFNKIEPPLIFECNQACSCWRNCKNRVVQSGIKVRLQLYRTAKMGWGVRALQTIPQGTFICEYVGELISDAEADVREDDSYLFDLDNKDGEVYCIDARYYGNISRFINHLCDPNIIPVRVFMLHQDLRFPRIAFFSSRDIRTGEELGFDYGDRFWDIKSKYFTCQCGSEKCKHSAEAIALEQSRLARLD
#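 G9a (20 nM) was preincubated 15 min with compound, then reacted 2 h at room temperature with 500 nM biotin-H3K9 peptide and 20 µM SAM. Monomethyl-H3K9 detected by AlphaScreen using anti-H3K9me1 antibody.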
# PLK1 PBD block: qHTS for Inhibitors of PLK1-PDB (polo-like kinase 1 - polo-box domain): Primary Screen | Plk1 PBD binding of FITC phosphopeptide, fluorescence polarization | Potency, µM, for inactives: max response, negative = inhibition, actives largely listed as inhibitors | hit rate 2.8% among 360,000 | Serine/threonine-protein kinase PLK1 (Homo sapiens), P53350; note: potency is the fitted concentration of half-maximal effect; series mostly up to about 57 µM; nearly all actives have a fitted effect of over 65% in size
# CCT modulator: High-Throughput Screening for Modulators of Cytosolic Chaperonin Activity; activity change, % (concentration not given with the values), hits read low; AID 651819, 2012; hit rate 0.3% among 360,000; purified chaperonin ATPase assay, HTRF ADP detection, 30 min; in the data active = activity change below about -30%
#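 TRiC (40 or 20 nM final, by batch activity) in 30 mM Tris pH 7.4, 100 mM KCl, 5 mM MgCl2, 1 mM DTT was treated with compound at 76 uM single dose, then 10 uM ATP, 30 min at 37 °C. ADP was read by HTRF Transcreener.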
# VDR inh: Inhibitors of the vitamin D receptor (VDR): qHTS. AID 504847, 2011. hit rate 0.93% among 400,000. Potency, µM, for the others: max response, negative = inhibition, hits mostly inhibitors. VDR-SRC2-3 peptide fluorescence polarization, 2 h; note: potency is the fitted concentration of half-maximal effect
# Target sequence (P11473 whole entry, looked up): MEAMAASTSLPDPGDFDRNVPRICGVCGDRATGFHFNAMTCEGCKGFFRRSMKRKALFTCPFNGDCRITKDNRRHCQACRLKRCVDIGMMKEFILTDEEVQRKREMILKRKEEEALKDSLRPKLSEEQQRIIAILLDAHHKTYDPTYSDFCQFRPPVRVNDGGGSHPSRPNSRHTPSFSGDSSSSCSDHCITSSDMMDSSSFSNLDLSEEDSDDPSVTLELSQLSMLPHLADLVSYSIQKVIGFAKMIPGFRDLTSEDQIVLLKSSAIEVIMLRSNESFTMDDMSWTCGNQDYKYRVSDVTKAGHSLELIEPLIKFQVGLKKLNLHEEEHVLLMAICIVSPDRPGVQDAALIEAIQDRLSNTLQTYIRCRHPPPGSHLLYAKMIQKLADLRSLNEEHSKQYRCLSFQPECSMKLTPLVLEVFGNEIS
#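 Two reagent solutions held at 4 deg C in the dark were dispensed, compounds pinned at 23 nl, and the mixture incubated 2 h at room temperature. Read-out: fluorescence polarization of VDR–SRC2-3 peptide binding.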
# Mm-Cpn inhibitor: Inhibitors of TCP-1 ring complex (TRiC) of Methanococcus maripaludis (MmCpn): qHTS; Chaperonin Mm-Cpn (Methanococcus maripaludis); purified Mm-Cpn ATPase, ADP Transcreener TR-FRET; Potency, µM (titrated, usually from 76.9 µM), without a hit: top-dose activity, negative = inhibition, actives largely listed as inhibitors; hit rate 0.031% among 330,000; AID 504842, 2011; note: potency is the fitted concentration of half-maximal effect; nearly all actives have a fitted effect of over 80% in size
#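 Inhibition of chaperonin ATP hydrolysis is measured as reduced ADP production, detected by competitive TR-FRET in which signal falls with ADP. Final enzyme 25 nM and ATP 10 uM, reacted 30 min at 37°C.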
# Starred values were filed as active, the others as inactive; ? = inconclusive; . = not tested or not shown; [ ] = dose if it differs, or a comment. Unless noted, calls come from the whole dose curve; as a rule, active = well fitted curve in the direction sought with a large enough effect; inconclusive = small, poorly fitted or top-dose-only effect, or another doubt; inactive = no such curve, though single readings can be large; an effect the other way counts as inactive or inconclusive. Unless noted, % is set by controls: 0 for no effect and ±100 for the full control effect.
SMILES,Sfp inh,G9a block,PLK1 PBD block,CCT modulator,VDR inh,Mm-Cpn inhibitor
Cc1nc2sc(C(=O)N(C)Cc3ccccc3)c(NC(=O)c3ccccc3)c2c(C)c1Cl,.,7%[59 µM],.,.,3%,.
Cc1ccnc(NC(=O)c2cccc([N+](=O)[O-])c2C)c1,12%,4%,2%,1,1%,-3%
Cc1cc(C)cc(-n2c(C)cc(/C=N\NC(=O)COc3cccc4cccnc34)c2C)c1,-13%,45µM*,0%,-2,13%,-1%
COCCn1c(-c2ccc(OC)cc2)nc2oc3cc(OC)ccc3c(=O)c2c1=O,16%,2%[12.7 µM],0%,0,3%,1%
CCOC(=O)C1CCN(C(=O)COc2ccc(Cl)cc2)CC1,-2%,19%[0.0925 µM],1%,0,8%,-2%
COc1ccc(NC(=O)COc2ccccc2C)cc1S(=O)(=O)N1CCCCC1,.,50µM*,-3%,-3,-5%,-6%
Cc1cccc(CNC(=O)c2ccc(N3Cc4ccccc4Oc4ncccc43)s2)c1,.,-5%[59 µM],.,.,5%,.
COc1ccccc1NC(=O)CSc1nnc2ccc(-c3cccnc3)nn12,1%,40µM*,0%,-3,24%,-2%
Cc1ccc(CNC(=O)c2ccc(OCC(C)C)cc2)n1C,3%,45µM*,-21%,-1,25%,2%
Cn1c(O)c(N=NC(=S)Nc2ccccc2F)c2cc(S(=O)(=O)N3CCOCC3)ccc21,22%,32µM*,-6%,-3,9%,0%
CN1CCN(CC(=O)N/N=C/c2ccc(F)c(F)c2)CC1,-22%,16µM*,6%,1,0%,1%
CCOC(=O)CN1C(=O)C2Cc3ccccc3CN2C1=S (stereo not drawn),-3%,20µM*,?,1,7%,-2%
O=C(O)c1ccc(Nc2nc3ccccc3c3nncn23)cc1,.,8%[59 µM],.,.,-7%,.
Nc1nc2c(ncn2C2OC(COC(=O)c3ccccc3)C(OC(=O)c3ccccc3)C2OC(=O)c2ccccc2)c(=O)[nH]1 (stereo not drawn),-22%,.,.,.,-2%,.
Cc1nc2c(-c3ccccc3)c(C)nn2c(C)c1CCC(=O)NCc1ccc(F)cc1,.,0%[59 µM],.,.,-13%,.
CC(NC(=O)C(=O)Nc1c2c(nn1-c1ccc(F)cc1)CSC2)c1ccccc1 (stereo not drawn),.,27%[59 µM],.,.,5%,.
O=C(Cn1c(=O)oc2cc(S(=O)(=O)N3CCCCC3)ccc21)Nc1cccc(Cl)c1,.,-7%[59 µM],.,.,-8%,.
O=C(Nc1ccc2nc(-c3ccco3)c(-c3ccco3)nc2c1)N1CCCC1,.,.,.,.,71µM*,.
CC1Cc2ccccc2N1CC(=O)c1c(N)n(Cc2ccccc2)c(=O)n(C)c1=O (stereo not drawn),6%,40µM*,-3%,-5,-14%,0%
CCOc1ccc(N2C(=O)CS/C2=C(\C(Cl)=C(Cl)Cl)[N+](=O)[O-])cc1,2%,32µM*,-14%,1,18%,-1%
O=C(N/N=C/c1ccc(O)c(O)c1)N/N=C/c1ccc(O)c(O)c1,?,45µM*,-10%,1,-28%,-1%
N#Cc1ccc(OCCN2CCc3ccccc3C2)cc1,.,.,2%,0,6%,.
O=C(c1ccc(N2CCOCC2)cc1)N1CCCC(Nc2ccccc2)C1 (stereo not drawn),14%,-1%,9.5µM*,-1,?,2%
O=C(/C=C/Nc1ccc(Oc2ccccc2)cc1)c1ccco1,50µM*,-9%,-6%,1,-4%,-1%
Cc1ccc(OCCn2cc(/C=N/NC(=O)c3ccncc3)c3ccccc32)cc1,0%,4%,15µM*,2,8%,1%
SMILES,Sfp inh,G9a block,PLK1 PBD block,CCT modulator,VDR inh,Mm-Cpn inhibitor
CC1=CC(=C2C(=O)c3ccccc3C2=O)C=C(C)N1Cc1ccco1,45µM*,41%[12.7 µM],-17%,-2,-15%,1%
CC(=O)Nc1ccc(-c2csc(Nc3ncccn3)n2)cc1,15%,4%,5%,-2,-16%,-3%
CCc1nnc(NCC(=O)N2CCc3ccccc32)s1,-28%,14µM*,24µM*,0,-13%,-5%
C/C(=C\C(=O)OCCCCCCCCC(=O)O)C[C@@H]1OCC(C[C@H]2O[C@H]2[C@@H](C)[C@H](C)O)[C@@H](O)[C@H]1O (stereo partly drawn),4%,.,.,.,-7%,.
COc1ccccc1OCCNC(=O)CC(NC(C)=O)c1ccccc1 (stereo not drawn),12%,79µM*,2%,-1,-1%,2%
N=C1/C(=C\c2coc3ccccc3c2=O)C(=O)N=C2SC(c3ccncc3)=NN12,-19%,?,23%,-1,28µM*,0%
COc1cccc(CNC(=O)c2c(C)nn(-c3ccc(F)cc3)c2-n2cccc2)c1,.,-3%[59 µM],.,.,5%,.
COc1ccccc1CNC(=O)CCn1nc(C)c2c(C)n(-c3ccccc3)nc2c1=O,.,-18%[59 µM],.,.,6%,.
Cc1c(Br)c(O)c(Br)c(O)c1/C=N/n1c(-c2ccccc2)n[nH]c1=S,?,0.79µM*,3µM*,-8,?,-1%
S=C(c1ccc(-c2cc(Cl)ccc2Cl)o1)N1CCOCC1,25µM*,8.9µM*,-13%,0,-6%,0%
CCc1nnc(NC(=O)CSc2ccc(-c3cccs3)nn2)s1,-23%,-11%,-16%,-12,-4%,-6%
Cc1cc2oc(=O)cc(C)c2c2occ(-c3ccc(Cl)cc3)c12,.,10%[59 µM],.,.,7%,.
Cc1cc(Br)ccc1NC(=O)CN(C)C(=O)CCSc1ccc(F)cc1,.,55%[2.33 µM],27µM*,3,-3%,0%
COc1ccc(CNc2nc(-c3ccco3)nn2C(=O)c2ccccc2C)cc1,.,?,.,.,-6%,.
CCn1c(NC(=O)c2ccc(F)cc2)c2ccccc2nc1=O,8%,5%[59 µM],?,-2,-5%,1%
COc1ccc(C(NC(=O)/C=C\c2ccco2)c2ccc(OC)c(OC)c2)cc1 (stereo not drawn),20µM*,25µM*,?,-3,-14%,0%
COc1ccc2c(C)c(CCC(=O)NCCc3ccccc3OC)c(=O)oc2c1,.,4%[59 µM],.,.,3%,.
O=C(C=Cc1ccccn1)c1ccccc1O,.,.,21µM*,-3,56µM*,.
Oc1cc(Br)ccc1C=Nc1ccc(N2CCCCC2)cc1,-19%,45µM*,10%,-1,14%,2%
FC(F)(F)c1cccc(NC(=S)NNC(=S)Nc2ccc(Cl)cc2)c1,25µM*,20µM*,.,.,.,4%
Cc1ccc(-c2csc(NC(=O)c3ccno3)n2)cc1,0%,50µM*,?,-3,-1%,-3%
COC(=O)c1ccc(OCCN2CCCCCC2)cc1,-18%,35µM*,-6%,0,-4%,0%
